Sampled rows, rich in hits. Any-hit rate of the full collection: about 19%.
IL1B secr inh – inflammasome signaling inhibition, IL-1 beta readout; THP-1 LPS/ATP IL-1B secretion, AlphaLISA, 16 h; hits give low values; AID 743279; 360,000 compounds, 4.7% hits; activity change, % at 57.5 µM; in the data active = activity change below about -50%; inconclusive = mostly about -30% to -49%
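Secreted IL-1B measured by AlphaLISA bead assay after 16 h compound exposure of THP-1 cells; compounds (final up to 57.5 uM) added 1 h before LPS (250 ng/mL) and ATP (1.25 mM) stimulation; lower signal means less secretion.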
HT1080NT lethal – kills 2HG-producing HT-1080-NT fibrosarcoma cells; HT-1080-NT fibrosarcoma viability, CellTiter-Glo ATP luminescence, 48 h; Potency, µM (series often up to 46.1 µM), without a hit: top-dose activity, negative = less viability, usual class: cytotoxic; 360,000 compounds, 1.6% hits; AID 686970;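 note: NT is the 2HG producing partner of a matched IDH1 knockdown line; potency is the fitted concentration of half-maximal effect; 0% = DMSO-treated cells and -100% = media-only wells without cells; nearly all actives have a fitted effect of over 55% in size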
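A 48-hour cytotoxicity screen used HT-1080-NT cells plated 2 hours before compound delivery. ATP-based CellTiter-Glo luminescence measured viability, normalized to DMSO and no-cell controls.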
HT1080 IDH1KD tx – kills HT-1080 cells with IDH1 knockdown | AID 686971 | HT-1080 IDH1 knockdown viability, ATP luminescence, 48 h | 360,000 compounds, 2% hits | Potency, µM (series often up to 46.1 µM), for inactives: at the highest dose activity, negative = toxicity, most hits filed as cytotoxic;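 note: potency is the fitted concentration of half-maximal effect; 0% = DMSO wells and -100% = cell-free medium wells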
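Assay cells: HT-1080 with IDH1 knockdown, 750 per well, RPMI/5% FBS. Exposure: 48 h at 37 °C following 2 h pre-incubation. Read: CellTiter-Glo luminescence; fitted concentration-response, curve class assigned.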
TDP1 cell noCPT – qHTS for Inhibitors of human tyrosyl-DNA phosphodiesterase 1 (TDP1): qHTS in cells in absence of CPT | DT40 Tdp1-/- hTDP1 cells, no CPT, ATP luminescence, 48 h | Potency, µM (doses to about 46.2 µM), inactives show at the top dose activity change, negative = growth inhibition, actives largely listed as inhibitors | 420,000 compounds, 15% hits | AID 686978, 2013; note: potency is the fitted concentration of half-maximal effect; nearly all actives have a fitted effect of over 55% in size
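Stably hTDP1-transfected Tdp1-null chicken DT40 cells were treated with library compounds minus camptothecin and grown for at least 48 hr at 37 °C, after which cellular ATP was quantified by luminescence.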
DT40 TDP1 CPT – DT40-hTDP1 cell growth loss with CPT; 420,000 compounds, 12% hits; Potency, µM (titrated, usually from 46.2 µM), inactives show at the top dose activity change, negative = growth inhibition, usual class: inhibitors; AID 686979; chicken DT40 Tdp1-/-;hTDP1 cells + 20 nM CPT, ATP luminescence, 48 h; note: potency is the fitted concentration of half-maximal effect; nearly all actives have a fitted effect of over 55% in size
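Chicken DT40 Tdp1-/- cells complemented with human TDP1, 400 cells/well, exposed to compounds plus 20 nM camptothecin for at least 48 h at 37 C; viability read as ATP content by CellTiter-Glo luminescence.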
* marks the source's active call; other numbers are inactive results; ? = inconclusive; . = not tested or not shown; [ ] = remark or other dose. Unless noted, calls come from the whole dose curve; as a rule, active = well fitted curve in the direction sought with a large enough effect; inconclusive = small, poorly fitted or top-dose-only effect, or another doubt; inactive = no such curve, though single readings can be large; an effect the other way counts as inactive or inconclusive. Unless noted, % is set by controls: 0 for no effect and ±100 for the full control effect.

SMILES | IL1B secr inh | HT1080NT lethal | HT1080 IDH1KD tx | TDP1 cell noCPT | DT40 TDP1 CPT
Cc1ccc(CNC(=O)CSc2nc(=O)n3cccc(C)c3n2)cc1 | 10 | 0% | 2% | -9% | -18%
CCc1ccccc1NC(=O)CSc1nnc(CC)c(CC)n1 | . | . | . | -17% | -17%
COc1cc(C2Nc3cccc4cccc(c34)N2)ccc1OC(C)=O | 0 | -5% | 12% | 16µM* | 16µM*
COc1ccccc1NC(=O)c1cc2c(=O)n(C)c3ccccc3c2n1C | ? | 11% | -1% | 15µM* | ?
CC(C)(C)C(c1nc2ccccc2[nH]1)n1c(-c2cccc(S(C)(=O)=O)c2)nc2ccccc21 (configuration not stated) | ? | 2% | 9% | 13µM* | 10µM*
O=c1c2ccccc2oc2cc(OCc3ccc(F)cc3)cc(O)c12 | 24 | 14% | 4% | -2% | -7%
COC(/C=C/Nc1ccc(OC)cc1)=C(C#N)C#N | -59* | -12% | -1% | 1% | -7%
Cc1onc(-c2c(Cl)cccc2Cl)c1C(=O)NC1CCCCC1 | -5 | 0% | -19% | 9.2µM* | ?
CCS(=O)(=O)N1CC(=O)N(c2cccc(C)c2C)C(C)(C(=O)NC2CCCCC2)C1 (configuration not stated) | . | . | . | -9% | -2%
COc1ccc(C(CCN2CCOCC2)c2c(OC)cc(OC)c3c(-c4ccccc4)cc(=O)oc23)cc1 (configuration not stated) | ? | -20% | ? | 8.2µM* | 6.5µM*
Cc1ccc(-c2csc(N(CCCN3CCOCC3)C(=O)c3ccco3)n2)cc1 | -53* | ? | ? | 21µM* | ?
O=C(CCN1C(=O)COc2ccccc21)NCCCN1CCCC1 | 0 | -1% | 15% | 15% | 17%
COc1ccccc1NC(=O)c1ccccc1NC(=O)c1ccccc1C(=O)O | -5 | 1% | -6% | -13% | 3%
COc1ccc2[nH]c(C)c(C(=O)CN3CCOCC3)c2c1 | -8 | 1% | 1% | 0% | 12%
Cc1ccc(/C=N/n2c(-c3cccnc3)n[nH]c2=S)s1 | -54* | 7% | 15% | -20% | 0%
O=c1oc(-c2ccc(Br)cc2)nc2ccccc12 | 15 | 7% | 19% | -6% | -3%
N=c1c2c(-c3ccccc3)c(-c3ccccc3)n(Cc3ccccc3)c2ncn1CCCn1ccnc1 | -27 | 23µM* | 23µM* | ? | 16µM*
COc1cc(-c2cc(OC)c3c(C)oc(C)c3c(=O)c2)ccc1OC(=O)c1cccc(C)c1 | . | . | . | 13µM* | 23µM*
COC(=O)[C@@]12C[C@@H](CC(=O)NCc3ccccc3)C(=O)N(Cc3ccc4c(c3)OCO4)C1=CCC(C)(C)C2 | ? | ? | ? | 16µM* | 16µM*
CCc1n(CC(O)COCc2ccccc2)c2ccccc2[n+]1C (configuration not stated) | 33 | -9% | -5% | ? | ?
FC(F)(F)c1cnc(NNC(=S)Nc2cccnc2)c(Cl)c1 | 41 | -15% | -28% | 21µM* | ?
CCOc1cccc(N(C(=O)CCC(=O)Nc2cc(C)on2)C(C(=O)NC(C)(C)C)c2ccc(OC)cc2)c1 (configuration not stated) | 10 | -5% | -26% | ? | 29µM*
COc1ccc(CCN2C(=O)CC(N3CCN(C/C=C/c4ccccc4)CC3)C2=O)cc1OC (configuration not stated) | 20 | -20% | -25% | ? | ?

Assay outcomes as filed in PubChem BioAssay.
